High-throughput results as filed in PubChem.
Compounds with a hit are over-represented: about 21% of the library has one in this group of screens.
CHX counter = affects cycloheximide protein synthesis inhibition readout, counter-screen | cell reporter, cycloheximide protein synthesis inhibition counterscreen | max response, % | 300,000 compounds, 12% hits; in the data active = max response mostly above about 13%, no sharp cut-off; inactive = mostly below about 14%; also: read at 38.3 µM for the half of the compounds with a filed dose; 0% is about no effect
FBPA Giardia inh = blocks Giardia fructose-bisphosphate aldolase activity. AID 2451. 290,000 compounds, 0.71% hits. Potency, µM (doses to about 59.6 µM), for the others: at the top dose activity, negative = inhibition, usual class: inhibitors. purified Giardia FBPA; also: potency is read from the fitted curve at half-maximal effect; % is scaled to controls: 0 for no effect and ±100 for the full control effect; nearly all actives have a fitted effect of over 55% in size
Target sequence (A8B2U2 whole entry, looked up): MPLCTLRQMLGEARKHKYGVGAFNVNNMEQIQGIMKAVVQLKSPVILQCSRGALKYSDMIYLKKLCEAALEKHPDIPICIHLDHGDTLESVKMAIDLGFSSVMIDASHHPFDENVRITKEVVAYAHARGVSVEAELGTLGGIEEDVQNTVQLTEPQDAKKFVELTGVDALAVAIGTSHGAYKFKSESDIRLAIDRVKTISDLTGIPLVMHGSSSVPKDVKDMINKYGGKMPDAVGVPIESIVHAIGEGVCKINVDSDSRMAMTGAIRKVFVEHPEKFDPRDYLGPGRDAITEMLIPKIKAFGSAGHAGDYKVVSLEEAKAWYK
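Giardia FBPA (40 nM reagent) was preincubated 10 min at RT with compound (up to 57.5 uM final), then substrate plus GAPDH/TPI/NAD/arsenate coupling system with diaphorase/resazurin was added; resorufin fluorescence (525/598 nm) was read after 20 min.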
Shiga toxin inh = Shiga toxin inhibition; inhibition, % at 38.7 µM; 290,000 compounds, 9.2% hits; Vero cells, Shiga toxin protein synthesis inhibition reporter; AID 2315; in the data active = inhibition mostly above about 28%, no sharp cut-off; inactive = mostly below about 43%; also: 0% is about no effect
NS1 function inh = inhibitors of influenza NS1 protein function; Potency, µM (series often up to 46.1 µM), inactives show top-dose activity, positive = more growth; 270,000 compounds, 0.4% hits; AID 2326; calls by dose curve; also: potency is read from the fitted curve at half-maximal effect; actives are rising curves; nearly all actives have a fitted effect of over 50% in size
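Growth recovery, yeast-based: influenza A NS1 expressed in S. cerevisiae causes slow growth, and suppressors are detected by OD600. The parent strain without NS1 is used as positive control.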
Pf growth 48h = P. falciparum growth inhibition at 48 hours (one generation) | P. falciparum luciferase growth in erythrocytes, 48 h | Potency, µM (doses to about 28.7 µM), without a hit: top-dose activity change, negative = inhibition, actives largely listed as inhibitors | 310,000 compounds, 5.9% hits | AID 504832; also: potency is read from the fitted curve at half-maximal effect; % is scaled to controls: 0 for no effect and ±100 for the full control effect
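First compound was added to culture medium, then infected red cells at 0.1% parasitemia and 2% hematocrit (final). After incubation at 37 C under 5% CO2, luciferase detection reagent was dispensed and light output recorded.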
Pf growth 96h = P. falciparum growth inhibition at 96 hour, primary screen for plastid delayed-death inhibitors; 320,000 compounds, 6.9% hits; Potency, µM (doses to about 28.7 µM), for the others: at the top dose activity change, negative = inhibition, actives largely listed as inhibitors; P. falciparum luciferase reporter growth, 96 h; also: potency is read from the fitted curve at half-maximal effect; % is scaled to controls: 0 for no effect and ±100 for the full control effect
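Compounds incubated with erythrocytes infected by luciferase-expressing P. falciparum (2% hematocrit, 0.05% parasitemia final) for 96 hours, 37 C in 5% CO2. Growth inhibition scored as decreased luciferase luminescence.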
* = called active by the depositor; [ ] = dose if it differs, or a comment. Unless noted, calls follow the shape of the dose curve; as a rule, active = well fitted curve in the direction sought with a large enough effect; inconclusive = small, poorly fitted or top-dose-only effect, or another doubt; inactive = no such curve, though single readings can be large; an effect the other way counts as inactive or inconclusive.

How did CC(=O)Nc1ccc(S(=O)(=O)Nc2nc3ccccc3nc2N2CCCCCC2)cc1 do in these assays?
CHX counter: -6; FBPA Giardia inh: 13%; Shiga toxin inh: -21; NS1 function inh: 11%; Pf growth 48h: 31%; Pf growth 96h: 10%

Results for CN(CC(=O)Nc1c(Cl)cccc1Cl)C(=O)c1ccccc1Cc1ccccc1 ?
Pf growth 48h: 13µM*; Pf growth 96h: inconclusive

What do the screens show for `Cc1ccccc1NS(=O)(=O)c1nnc(NC(=O)CC(C)C)s1`?
CHX counter: 12; FBPA Giardia inh: 17%; Shiga toxin inh: -5; NS1 function inh: 9%; Pf growth 48h: -18%; Pf growth 96h: 0%

How did O=C(N/N=C/c1cc([N+](=O)[O-])ccc1O)C1CC1 do in these assays?
CHX counter: 0; FBPA Giardia inh: inconclusive; Shiga toxin inh: -13; NS1 function inh: -72%; Pf growth 48h: inconclusive; Pf growth 96h: 8%

How did CC(C)CNC(=O)C1CCN(c2ccc(S(=O)(=O)N3CCOCC3)cc2)CC1 do in these assays?
CHX counter: -2; FBPA Giardia inh: 3%; Shiga toxin inh: -5; NS1 function inh: -3%; Pf growth 48h: 7.4µM*

What do the screens show for `Nc1nc(N)c2[nH]cnc2n1` (tested in a mixture with another compound)?
NS1 function inh: -3%

How did Cc1cc(C)nc(SCNC(=O)c2ccc(F)cc2)n1 do in these assays?
CHX counter: -4; FBPA Giardia inh: -13%; Shiga toxin inh: -4; NS1 function inh: -2%; Pf growth 48h: 22%; Pf growth 96h: 3%

How did Cc1nn(-c2ccccc2)cc1/C=N/NC(=O)c1cccs1 do in these assays?
CHX counter: 44*; FBPA Giardia inh: 4%; Shiga toxin inh: 102*; NS1 function inh: -38%; Pf growth 48h: -12%; Pf growth 96h: -3%

Results for CS(=O)(=O)Nc1ccc(C2=NN(C(=O)c3ccco3)C(c3cccc(F)c3)C2)cc1 (centres undefined) ?
CHX counter: 6; FBPA Giardia inh: -20%; Shiga toxin inh: -21; Pf growth 48h: 13µM*; Pf growth 96h: inconclusive

What do the screens show for `CCN(CC)S(=O)(=O)c1ccc(N2CCOCC2)c(NC(=O)C2CCCO2)c1` (centres undefined)?
CHX counter: -2; FBPA Giardia inh: 0%; Shiga toxin inh: -3; NS1 function inh: -2%; Pf growth 48h: inconclusive; Pf growth 96h: 8.3µM*

How did O=C1CC2(CCN(C(=O)c3cccc([N+](=O)[O-])c3)CC2)Oc2ccccc21 do in these assays?
Pf growth 48h: -15%; Pf growth 96h: -2%

What do the screens show for `Cc1nc(C)n(C(C)CNC(=O)c2ccco2)n1` (centres undefined)?
CHX counter: -1; FBPA Giardia inh: 11%; Shiga toxin inh: -3; NS1 function inh: 4%; Pf growth 48h: 1%; Pf growth 96h: 0%

How did O=C(O)c1ccccc1SC1CC(=O)N(c2ccccc2)C1=O (centres undefined) do in these assays?
CHX counter: 9; FBPA Giardia inh: 6%; Shiga toxin inh: 3; NS1 function inh: -43%; Pf growth 48h: -4%; Pf growth 96h: 2.1µM*

What do the screens show for `COc1ccc(S(=O)(=O)N2CCN(CC(=O)NC3CC3)CC2)cc1`?
CHX counter: -2; Shiga toxin inh: -5; NS1 function inh: -3%; Pf growth 48h: 75%; Pf growth 96h: inconclusive

How did COc1ccc(/C(C)=N/NC(=O)CNC(=O)c2ccncc2)c(OC)c1 do in these assays?
CHX counter: -1; FBPA Giardia inh: 1%; Shiga toxin inh: -7; NS1 function inh: -2%; Pf growth 48h: 16%; Pf growth 96h: 38%

What do the screens show for `COc1ccc(C(CC(=O)N2CCN(c3ccccc3)CC2)c2c(OC)cc(OC)c3c(-c4ccccc4)cc(=O)oc23)cc1` (centres undefined)?
CHX counter: 10; FBPA Giardia inh: -2%; Shiga toxin inh: -4; NS1 function inh: 3%; Pf growth 48h: inconclusive; Pf growth 96h: inconclusive

How did CC(=O)Nc1ccc(SCc2csc(C)n2)cc1 do in these assays?
CHX counter: 14; FBPA Giardia inh: -26%; Shiga toxin inh: 47*; NS1 function inh: 15%; Pf growth 48h: inconclusive; Pf growth 96h: inconclusive

How did Cc1cccc(NC(=O)CCN2C(=O)C3C4C=CC(C4)C3C2=O)c1 (centres undefined) do in these assays?
CHX counter: 9; FBPA Giardia inh: 4%; Shiga toxin inh: -19; NS1 function inh: 4%; Pf growth 48h: 27%

What do the screens show for `Cc1ccc(NC(=O)CSCC(=O)N(C)CC(=O)Nc2cccc(F)c2)cc1`?
Pf growth 48h: 21%; Pf growth 96h: 5%
